PrPC surface inh: inhibitors of human cell surface prion protein PrPC, primary screen, cell-based, TR-FRET. Major prion protein (Homo sapiens), P04156. TR-FRET read-out. inhibition, % at 13.8 µM. hit rate 0.43% among 370,000. AID 720596, 2013; in the data active = inhibition above about 24%; note: 0% = median of the test wells and 100% = reference compound wells
Vc quorum ag-1: inducers of Vibrio cholerae quorum light production without autoinducers, primary screen, BH1578 luxS cqsA deficient, single point. V. cholerae BH1578 lux reporter, luminescence, 6 h. activation, % at 18.7 µM. hit rate 0.16% among 350,000; in the data active = activation mostly above about 9.7%, no sharp cut-off
SSB-PriA inh: inhibitors of Klebsiella pneumoniae PriA binding to SSB C-terminal tail, primary screen, biochemical, AlphaScreen; PriA–SSB C-terminal tail interaction (Klebsiella pneumoniae); AlphaScreen SSBct-PriA binding, biotinylated peptide; inhibition, % at 33 µM; hit rate 0.6% among 430,000; AID 1272365, 2023; in the data active = inhibition mostly above about 37%, no sharp cut-off; inactive = mostly below about 20%;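 note: plate controls were negative control peptide for no effect and reference peptide for full effect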
PfHsp40 yeast: rescue of yeast from PfHsp40 toxicity, primary screen, S. cerevisiae, ATP luminescence | S. cerevisiae expressing PfHsp40, growth rescue | growth rescue, % at 12.5 µM | hit rate 0.68% among 340,000 | AID 504582, 2011; in the data active = growth rescue above about 28%, passing the limit was not always enough;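 note: yeast W303a lacking pdr1 and pdr3 grown in galactose medium; growth measured after three days at 30 °C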
PrP 5UTR inh: inhibition of PrP 5' UTR reporter expression; hit rate 0.35% among 340,000; inhibition, % (concentration not given with the values); AID 488862, 2010; cell-based PrP 5' UTR mRNA reporter, plate reader; in the data active = inhibition above about 52%; note: 0 = median of the neutral control wells
3CLpro inhibitor: SARS-CoV 3CLpro protease inhibitors, primary screen, biochemical, quenched FRET; AID 1706, 2009; inhibition, % at 6 µM; recombinant SARS-CoV 3CLpro, quenched FRET peptide cleavage; hit rate 0.14% among 290,000; in the data active = inhibition above about 12%
Vc quorum ag-2: V. cholerae lux activation without autoinducers – BH1578 luxS cqsA deficient, cherry-pick, plate reader, dose response; shares compounds with Vc quorum ag-1; V. cholerae BH1578 lux reporter, luminescence, 6 h; activation, % at 50 µM; 620 tested, under 10 active; call rule not given here
HeLa 24h tox: HeLa cell cytotoxicity, dose response, cytotoxicity control, 24 h, dry powder. shares compounds with Vc quorum ag-1. HeLa viability, CellTiter-Glo ATP luminescence. activity change, negative = cytotoxicity, % at 35 µM. 25 tested, under 10 active;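 active = signal drop with fitted half-maximal concentration at or below twice the highest valid dose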
Starred values were filed as active, the others as inactive; i = inactive; . = no result given; + = active, no number. This is a sample that favours compounds with a hit; in the whole collection about 1.6% have one here.

SMILES	PrPC surface inh	Vc quorum ag-1	SSB-PriA inh	PfHsp40 yeast	PrP 5UTR inh	3CLpro inhibitor	Vc quorum ag-2	others
Cc1cc(-c2ccncc2)nn1CCNC(=O)c1ccc(C(F)(F)F)nc1	.	.	-10	.	.	.	.
CC1CCCCC1NC(=O)COC(=O)c1ccccc1NC(=O)c1ccco1 (stereo unspecified)	-3	21*	5	6	-24	5	0
O=c1ncn(-c2cccc(Cl)c2)c2ccccc12	3	+	2	0	-12	.	619	HeLa 24h tox=0
CCc1cccc(C)c1NC(=O)CSc1nccn1-c1ccc(C(=O)NCc2ccc(C)o2)cc1	.	.	24	.	.	.	.
CCCn1nnnc1NCc1ccc(OC)cc1OC	0	+	-3	0	-2	3	i
CCOc1ccc(S(=O)(=O)N(CCO)CCO)cc1-c1nc2c(C(C)(C)C)nn(C)c2c(=O)[nH]1	3	12	-3	0	-16	8	0
Cc1ccc(-c2cc(C(=O)N3N=C(C(F)F)CC3(O)C(F)F)c3ccccc3n2)cc1C (stereo unspecified)	18	12	-1	0	.	3	0
CCc1ccc(OCCNC(=O)c2cccs2)cc1	0	.	-12	1	0	0	i
Cc1ccc(OCCNC(=O)c2ccc(C)o2)cc1	-5	59*	1	-2	-1	.	105
O=C(NCCNC(=O)Nc1cccc(Cl)c1)Nc1cccc(Cl)c1	.	.	-7	.	.	.	.
Cc1ccc(S(=O)(=O)NCCC(=O)OCC(=O)N(Cc2ccccc2)C(C)(C)C)cc1C	-8	12	-13	1	-18	.	0
O=S(=O)(NCC[C@@H](CCO)c1ccccc1)c1ccc(Br)s1	.	.	-2	.	.	.	.
CCOC(=O)c1cc2c(=O)n3ccccc3nc2n(C)c1=NC(=O)c1cc(Cl)ccc1[N+](=O)[O-]	.	.	-13	.	.	.	.
CN(CC(=O)NCCN1CCOCC1)S(=O)(=O)c1ccc(Cl)cc1	-11	37*	-11	-1	-6	.	1
CN(c1ccccc1)S(=O)(=O)c1ccc(C(=O)Nc2nnc(Cc3ccccc3)o2)cc1	.	.	6	.	.	.	.
CCCn1c(N)c(C(c2ccc(C(=O)OC)cc2)N2CCN(c3ccccc3)CC2)c(=O)[nH]c1=O (stereo unspecified)	0	-4	3	1	-4	-4	.
Cn1nc(-c2ccc(OCC(=O)NCC3CCCO3)cc2)c2ccccc2c1=O (stereo unspecified)	0	12	-15	0	-14	-1	1
CCC(=O)c1ccccc1OCCCN1CCC(Cc2ccccc2)CC1	5	i	7	1	-31	-7	.
C=CCn1c(NCc2ccccc2)nc2ccccc21	-1	17*	7	0	0	1	0
Cc1nc(=O)c(-c2ccccc2)c(C)n1CCCCCC(=O)O	4	17*	3	1	-4	3	0
CC(C)(C)c1ccc(S(=O)(=O)N2CCN(c3ccccc3F)CC2)cc1	.	.	-3	.	.	.	.
Fc1ccc(NCc2cn3ccccc3n2)cc1	0	17*	14	2	-54	-1	1
CCCCc1cc2c(cc1NC(=O)CN1CCCCC1)OCCO2	3	14	-5	0	2	3	0
O=C(Nc1nccs1)C(NS(=O)(=O)c1ccc(Br)s1)c1ccccc1 (stereo unspecified)	-2	25*	-12	0	-13	-3	0
COc1ccc(C)cc1NC(=O)CCCOc1ccc(C(C)(C)C)cc1	.	.	-28	.	.	.	.
SMILES	PrPC surface inh	Vc quorum ag-1	SSB-PriA inh	PfHsp40 yeast	PrP 5UTR inh	3CLpro inhibitor	Vc quorum ag-2	others
Cc1ccc2c(c1)Cc1c(nc(-c3ccccc3)nc1SCC(=O)Nc1cccc(C(=O)O)c1)O2	.	.	-13	.	.	.	.
Cc1ccc(S(=O)(=O)NC2CCCC2)cc1C	-2	i	-17	0	-40	-1	.
COc1ccc(N2CCN(CC(=O)Nc3c(C)cc(C)cc3C)CC2)cc1	0	12	-10	-1	-12	1	0
C[C@H]1CN([C@@H](C)CO)C(=O)c2cccc(NC(=O)C3CC3)c2O[C@H]1CN(C)S(=O)(=O)c1cccs1	4	24	4	-1	56	.	0
COc1ccc(C(CNC(=O)c2ccc(-c3cccc(C(F)(F)F)c3)o2)N2CCOCC2)cc1 (stereo unspecified)	0	14	-2	0	-25	.	0
Cn1c(CNc2cccc(Cl)c2)nnc1SCC(=O)OC1CCCCC1	-1	17*	-10	4	-30	2	0
CCC1Nc2ncnc(N3CCN(c4ccccc4)CC3)c2N(Cc2ccccc2)C1=O (stereo unspecified)	-1	6	7	1	-13	.	0
COc1ccccc1-c1nnc(C2CCN(C(=O)c3ccco3)CC2)s1	.	.	10	.	.	.	.
COc1cc(C(C)=O)ccc1OCC(=O)Nc1cc(Cl)ccc1-n1cncn1	-5	19	6	0	-16	.	0
CCN(C(=O)COc1ncnc2ccc(Br)cc12)C1CCS(=O)(=O)C1 (stereo unspecified)	-9	17*	-1	0	-30	-5	-1
CCCN1CCCc2cc(CCNC(=O)C(=O)Nc3ccc(F)c(F)c3)ccc21	.	.	28	.	.	.	.
CC1(C)NC(=O)N(CCOCCOc2ccc3ccccc3c2Br)C1=O	-25	14	-20	0	-9	0	1
Cc1cc(O)c(C(=O)/C=C/c2cccc([N+](=O)[O-])c2)c(=O)o1	-2	i	-5	9	-27	2	.
Cc1ccc(C(=O)OCC(=O)NCCNC(=O)COC(=O)c2ccc(C)s2)s1	3	12	-11	0	-14	.	0
COc1cccc(C=NN2C(=O)CSC2=S)c1O	.	.	93	.	.	.	.
CC(C)c1nnc(SCC(N)=O)c2c1cnn2-c1ccc(F)cc1	.	.	8	.	.	.	.
COc1ccc(S(=O)(=O)N2CCCCC2CC(=O)Nc2nc3ccccc3s2)cc1 (stereo unspecified)	.	.	-2	.	.	.	.
COC(=O)Cc1c(C)c2ccc(OC(=O)c3ccccc3)cc2oc1=O	-2	12	-12	-1	.	0	0
O=C(c1cc2cc(Cl)ccc2oc1=O)N1CCCC1	-5	7	-16	-1	-11	-4	0
COc1c(Cl)cc(C(=O)O)cc1Cl	-4	-1	-8	-1	-37	.	.
COc1ccc2c(c1)CCC(C)N2S(=O)(=O)c1ccc(C2CNC(=O)C2)cc1 (stereo unspecified)	8	21	2	-1	-15	1	0
CCCOC(=O)c1ccc(NC(=O)CCC(=O)OCC)cc1	3	12	0	0	-31	-4	0
CN1C(=O)c2cccc(NC(=O)c3cc(-c4ccccc4)nc4ccccc34)c2C1=O	.	.	-22	.	.	.	.

Screens (PubChem BioAssay)
